In PubChem BioAssay (EPA / NIEHS):
Records with an inconclusive call do not appear. Activity calls are given as the source filed them. How the source made its calls, unless noted: active means hit-call score of the fitted dose curve at least 0.9, where 1 is the maximum; inactive means score below 0.9.

What was measured:
[1] = ACEA_ER_80hr: ACEA Biosciences xCELLigence Real-Time Cell Analysis on Estrogen Receptor Agonism for Proliferation (AID 2282667; active means hit-call score of the fitted dose curve at least 0.9, where 1 is the maximum); details: T47D proliferation, impedance (xCELLigence), 80 h
How it was run: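 Real-time impedance growth kinetics of human T-47D breast cells read 80 h after dosing, gain-of-signal fitted relative to DMSO. Compounds: 1:4 serial series, top final concentration 100 uM, n = 2.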

[2] = APR_HepG2_CellCycleArrest_24hr: Apredica 24-hour HepG2 Assay for Cell Cycle Arrest (AID 2282905); details: imaging, actives raise or lower the signal;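 further: cell cycle arrest scored as ratio of 2N to 4N nuclear DNA content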
How it was run: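 Cell cycle arrest is scored from nuclear DNA content measured by high-content imaging of Hoechst 33342-stained HepG2 cells following 24-hour treatment at ten concentrations up to 200 uM, with DMSO as baseline.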

[3] = APR_HepG2_NuclearSize_24hr: Apredica 24-hour HepG2 Assay for Nuclear Size (AID 2282907); details: high-content imaging, actives raise or lower the signal
How it was run: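 Compounds in DMSO (final 0.5%) were added to human HepG2 hepatoma cells at ten concentrations up to 200 uM for 24 hr. Fixed nuclei were stained with Hoechst 33342, and nuclear diameter was quantified from automated images.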

[4] = APR_HepG2_CellLoss_24hr: Apredica 24-hour HepG2 Assay for Cell Loss (AID 2282908); details: high-content imaging
How it was run: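 Cell number is quantified by fluorescence imaging of Hoechst 33342-stained nuclei following dosing at 0.39–200 uM in 0.5% DMSO. Curves are fitted in both directions from the DMSO baseline.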

[5] = APR_HepG2_MicrotubuleCSK_24hr: Apredica 24-hour HepG2 Assay for Microtubule CSK Stabilty (AID 2282909); details: HepG2 microtubule cytoskeleton imaging, actives raise or lower the signal
How it was run: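 Steps: dose HepG2 for 24 h (0.39–200 uM, 0.5% DMSO); fix 30 min in 3.7% formaldehyde at room temperature; permeabilize; stain alpha-tubulin 60 min; image microtubule cytoskeleton at 20x. Signal change fitted in both directions relative to DMSO.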

[6] = APR_HepG2_MitoticArrest_24hr: Apredica 24-hour HepG2 Assay for Mitotic Arrest (AID 2282910); details: high-content imaging, actives raise or lower the signal
How it was run: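 Compounds are dosed onto HepG2 cells across ten concentrations up to 200 uM for 24 hr. Cells are then fixed in 3.7% formaldehyde, permeabilised, and labelled for phospho-histone H3 and nuclei; images are scored by cell cycle analysis and fitted bidirectionally relative to DMSO.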

[7] = APR_HepG2_MitoMembPot_24hr: Apredica 24-hour HepG2 Assay for Mitochondrial Membrane Potential (AID 2282911); details: imaging, actives raise or lower the signal
How it was run: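 Mitochondrial membrane potential imaged via MitoTracker Red CMXRos (250 nM, 30 min pre-fixation) in fixed HepG2 cells with Hoechst nuclear identification. Ten concentrations 0.39–200 uM, 24 h treatment, 0.5% DMSO; CCCP as positive control.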

[8] = APR_HepG2_MitoMass_24hr: Apredica 24-hour HepG2 Assay for Mitochondrial Mass (AID 2282912); details: high-content imaging, actives raise or lower the signal
How it was run: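 The liver line HepG2 was dosed in duplicate across a 0.39–200 uM series, with final DMSO held at 0.5% v/v, and harvested at 24 hr. High-content imaging measured mitochondrial dye staining.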

[9] = APR_HepG2_p53Act_24hr: Apredica 24-hour HepG2 Assay for p53 Activation (AID 2282913); details: high-content imaging, actives raise or lower the signal;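 further: p53 protein immunofluorescence averaged per cell in HepG2 with Hoechst nuclei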
How it was run: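 Fluorescence imaging of formaldehyde-fixed HepG2 cells labelled for p53 and with Hoechst, 24 h after dosing (0.39–200 uM, duplicate wells, 0.5% v/v DMSO). Signal fitted in both directions relative to DMSO.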

[10] = APR_HepG2_CellCycleArrest_72hr: Apredica 72-hour HepG2 Assay for Cell Cycle Arrest (AID 2282914); details: high-content imaging, actives raise or lower the signal
How it was run: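 Read-out: nuclear DNA content from Hoechst 33342 high-content imaging (20x, six fields/well) after 3.7% formaldehyde fixation, fitted bidirectionally against DMSO. Treatment was 72 h in HepG2, ten concentrations 0.39–200 uM, duplicate, 0.5% DMSO.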

## CCCCOCC1CO1 (stereo not given)
[1]
  outcome: inactive

## Cn1[nH]nnc1=S
[1]
  outcome: inactive

## CC(C)CBr
[1]
  outcome: inactive

## CCOP(=S)(S)OCC
[1]
  outcome: inactive

## CCCCN(CCCC)N=O
[1]
  outcome: inactive
[2]
  outcome: inactive
[3]
  outcome: inactive
[4]
  outcome: inactive
[5]
  outcome: inactive
[6]
  outcome: inactive
[7]
  outcome: inactive
[8]
  outcome: inactive
[9]
  outcome: inactive
[10]
  outcome: inactive

## N#Cc1cc([N+](=O)[O-])ccc1N
[1]
  outcome: inactive

## Cc1ccc(C(=O)Cl)cc1
[1]
  outcome: inactive

## CC(=O)c1ccc(-c2ccccc2)cc1
[1]
  outcome: inactive

## OCC1CO1 (stereo not given)
[1]
  outcome: inactive
[2]
  outcome: inactive
[3]
  outcome: inactive
[4]
  outcome: inactive
[5]
  outcome: inactive
[6]
  outcome: inactive
[7]
  outcome: inactive
[8]
  outcome: inactive
[9]
  outcome: inactive
[10]
  outcome: inactive

## OCC(F)(F)OC(F)(F)C(F)(F)OC(F)(F)CO
[1]
  AC50: 20200 nM (active)

## O=C(O)CF
[1]
  outcome: inactive

## NNC(N)=S
[1]
  outcome: inactive

## C/C(=N\NC(=O)Nc1cc(F)cc(F)c1)c1ncccc1C(=O)O
[1]
  AC50: 265 nM (active)

## CC(C)(C)OOC(C)(C)C
[1]
  outcome: inactive
[2]
  outcome: inactive
[3]
  outcome: inactive
[4]
  outcome: inactive
[5]
  outcome: inactive
[6]
  outcome: inactive
[7]
  outcome: inactive
[8]
  outcome: inactive
[9]
  outcome: inactive
[10]
  outcome: inactive

## CCCCC(CC)COP(=O)(Oc1ccccc1)Oc1ccccc1 (stereo not given)
[1]
  outcome: inactive

## Cc1cc(C)c(C(=O)P(=O)(c2ccccc2)c2ccccc2)c(C)c1
[1]
  outcome: inactive

## CCN(CC)C1CCCCC1
[1]
  outcome: inactive

## CCOC(=O)c1ccccc1N
[1]
  outcome: inactive

## ClC(Cl)=C(c1ccc(Cl)cc1)c1ccccc1Cl
[1]
  outcome: inactive

## CC(O)C#N (stereo not given)
[1]
  outcome: inactive

## O=C(CBr)OCc1ccccc1
[1]
  outcome: inactive

## CC1=C(C(=O)Nc2ccccc2)S(=O)(=O)CCO1
[1]
  AC50: 267 nM (active)

## CO/N=C(/C(=O)OC)c1ccccc1COc1ccccc1C
[1]
  outcome: inactive
